Inconclusive results are not listed. Active and inactive are the calls of the source. Calls come from the whole dose curve.
Assay: Confirmation and Secondary Assays for Modulators of Hemoglobin Beta Chain Splicing at IVS2 654 and 705 loci
Details: HeLa beta-globin IVS2-654 splicing GFP reporter, 48 h
Description: NIH Chemical Genomics Center [NCGC]
NIH Molecular Libraries Screening Centers Network [MLSCN]
PI Name: Dr. Ryszard Kole
Modulation of Alternative Splicing as Therapy
Abnormal splicing is associated with a number of diseases, including cancer and genetic diseases such as cystic fibrosis, muscular dystrophy and beta-thalassemia. Alteration of disease associated splicing patterns provides a promising target for treatment. […] Mutations in the second intron of the b-globin gene at positions 654 or 705 are clinically relevant and cause mis-splicing which results in an out of frame gene product.
EGFP-654 HeLa Cells as screen system.
(§1) HeLa cell lines were stably transfected with a construct in which the EGFP (enhanced green fluorescent protein) cDNA was interrupted by the second intron of the beta-globin gene (IVS2-654). The ISV2 intron contains mutations which cause mis-splicing of EGFP and premature termination of EGFP which results in a nonfluorescent protein product. […] Expression of the transgene was driven by the CMV promoter. We concluded that a low molecular weight compound, which restored correct splicing of intron 2 would also generate functional EGFP protein, resulting in a fluorescent signal. Thus, the HeLa cells that express the EGFP-654 construct can be used for high throughput screening of a chemical library.
EGFP-705 HeLa Cells as screen system.
as §1, with “(IVS2-705).” for “(IVS2-654).”, “EGFP-705” for “EGFP-654”, “validation of splice site specificity of compounds identified in primary” for “high throughput”, “the ISV2 654 construct.” for “a chemical library.”
NCGC Assay Protocol Summary:
Confirmatory Screening. Freshly thawed HeLa EGFP-654 or EGFP-705 cells were seeded in 5 ul of optimem media (Invitrogen) containing 2 % fetal calf serum (Hyclone) and 1x penicillin/streptomycin (Invitrogen) at a concentration of 500 cells per well in 1536-well plates. Cells were incubated overnight at 37C in 5% CO2. The next day, cells were treated with DMSO, 500 nM antisense ISV2 654 (or 705) PNA control oligo, or library compound and allowed to grow at 37C in 5% CO2 for 2 days. The PNA oligo blocked the mutation site in the intron and allowed proper (wild type) splicing to occur, resulting in full length EGFP expression and also allowed for optimization of the assay parameters. Plates were read in the Acumen Explorer (TTP Labtech) using 488 nm laser excitation and 500-520 nm emission PMT filter in a 1 x 8 uM capture mode, and were read immediately after compound pinning (beta-globin-654-gfp-0hr), at 24 hours (beta-globin-654-gfp-24hr and beta-globin-705-gfp-24hr), and at 48 hours (beta-globin-654-gfp-48hr and beta-globin-705-gfp-48hr). Fluorescnet objects ranging in size from 5 to 250 uM were measured and the total peak GFP intensity for each well was used for data analysis. Cell death was measured by quantitating protease release by sick and dying cells using Promega's luminescent Cytotox-Glo reagent. Cells were treated with 2ul of Cytotox- Glo reagent incubated at room temperature for 5 minutes and read in the Viewlux plate reader with a 30 second integration time (beta-globin-654-protease-48hr and beta-globin-705-protease-48hr).
Keywords: Thalassemia, beta-thalassemia, beta-globin, EGFP, ISV2 654, ISV2 705, SSO, PNA, antisense, splicing, MLSMR, MLSCN, NIH Roadmap, qHTS, NCGC

Potency, active:
S=C1NC=NC2N=CNC12 (stereo not drawn) 1.58 µM
O=c1[nH]c(=O)n([C@@H]2O[C@H](CO)[C@@H](O)[C@H]2O)cc1F 3.98 µM
OCC1OC(n2cnc3c(=S)nc[nH]c32)C(O)C1O (stereo not drawn) 1.78 µM
Nc1nc(=S)c2[nH]cnc2[nH]1 1.12 µM
Nc1nc(=S)c2ncn([C@H]3O[C@@H](CO)[C@@H](O)[C@@H]3O)c2[nH]1 1.26 µM
CCn1c(C)nc([N+](=O)[O-])c1Sc1ncnc2nc[nH]c12 2 µM
Nc1nc2n[nH]nc2c(=O)[nH]1 2.51 µM
Cn1cnc([N+](=O)[O-])c1Sc1ncnc2nc[nH]c12 2 µM

From PubChem BioAssay AID1405 (National Center for Advancing Translational Sciences (NCATS), 2008)
